For 45 compounds, normalized B-score (activity score, 25-100; higher = stronger inhibition) results are on record in PubChem BioAssay AID588511 (Johns Hopkins Ion Channel Center, 2011).

Screen size: about 310,000 compounds; about 3,600 (1.2%) were called active.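 The calls were made as follows: active = ratio plate-corrected score three or more library SD toward inhibition, starting fluorescence score within five deviations; inactive = the rest.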 Many of the other results were omitted from the sample, so actives are more common in it than they were.

For this test, the target named is Anoctamin-1 (Mus musculus) (UniProt Q8BHY3). Put plainly: TMEM16A chloride channel inhibitors, primary screen, cell-based, HTS (AID 588511).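 As to normalized B-score (activity score, 25-100; higher = stronger inhibition): score derived from kinetic fluorescence span divided by baseline fluorescence per well.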 As to conditions: HEK293 TMEM16A/YFP iodide influx fluorescence, ionomycin; at 10 µM.
Chain of Anoctamin-1 (Mus musculus) (Q8BHY3 whole entry, looked up): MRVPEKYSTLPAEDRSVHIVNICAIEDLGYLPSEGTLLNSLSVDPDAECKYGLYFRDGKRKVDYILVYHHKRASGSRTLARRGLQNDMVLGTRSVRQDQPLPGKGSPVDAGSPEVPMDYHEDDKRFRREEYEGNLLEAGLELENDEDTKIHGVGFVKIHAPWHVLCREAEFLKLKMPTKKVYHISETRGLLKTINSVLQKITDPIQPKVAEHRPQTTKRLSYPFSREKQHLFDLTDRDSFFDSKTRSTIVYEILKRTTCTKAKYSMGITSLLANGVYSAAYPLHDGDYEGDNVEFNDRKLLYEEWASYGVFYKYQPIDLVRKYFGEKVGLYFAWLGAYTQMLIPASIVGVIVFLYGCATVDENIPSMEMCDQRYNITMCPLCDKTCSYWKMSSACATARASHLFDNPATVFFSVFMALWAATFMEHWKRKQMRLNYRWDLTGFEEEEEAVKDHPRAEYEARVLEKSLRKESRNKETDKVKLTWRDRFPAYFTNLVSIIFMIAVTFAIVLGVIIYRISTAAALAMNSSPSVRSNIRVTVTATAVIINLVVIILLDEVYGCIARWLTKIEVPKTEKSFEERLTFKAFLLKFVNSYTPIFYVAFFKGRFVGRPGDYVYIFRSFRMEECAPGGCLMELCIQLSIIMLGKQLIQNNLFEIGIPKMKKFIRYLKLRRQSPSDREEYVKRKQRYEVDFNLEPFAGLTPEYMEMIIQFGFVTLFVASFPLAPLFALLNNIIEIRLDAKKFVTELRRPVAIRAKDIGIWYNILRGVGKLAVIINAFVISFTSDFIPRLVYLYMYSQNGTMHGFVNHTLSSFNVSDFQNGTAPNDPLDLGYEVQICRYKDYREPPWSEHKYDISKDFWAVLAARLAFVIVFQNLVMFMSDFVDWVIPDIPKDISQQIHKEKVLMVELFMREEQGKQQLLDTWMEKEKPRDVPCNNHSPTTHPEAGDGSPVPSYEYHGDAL
For `O=C(N1CCCCC1)N1CCN(C(=O)N2CCCCC2)CC1`, the normalized B-score (activity score, 25-100; higher = stronger inhibition) result was “inactive”.

For `CCCCCC(O)c1cccc(OCc2ccc3ccccc3n2)c1` (stereo not given), the normalized B-score (activity score, 25-100; higher = stronger inhibition) was 100 (active).

In the case of `COc1ccc(CN(C)C(=O)CC(c2ccccc2)c2ccccc2)cc1`, the normalized B-score (activity score, 25-100; higher = stronger inhibition) is 25 (active).

For the compound `CC(C)CC(CCc1ccccc1)OS(N)(=O)=O` (stereo not given), the normalized B-score (activity score, 25-100; higher = stronger inhibition) entry is “inactive”.

On to `Cc1ccc(NC(=O)CN(C)CC(=O)Nc2cccc(F)c2)cc1[N+](=O)[O-]`, for which the normalized B-score (activity score, 25-100; higher = stronger inhibition) was 100 (active).

Regarding `O=C1CC(N2CCN(C(c3ccccc3)c3ccccc3)CC2)C(=O)N1` (stereo not given), the normalized B-score (activity score, 25-100; higher = stronger inhibition) entry was “inactive”.

`Nc1ccc(C(=O)OCC(=O)NC2CCS(=O)(=O)C2)cc1[N+](=O)[O-]` (stereo not given): the normalized B-score (activity score, 25-100; higher = stronger inhibition) entry is “inactive”.

Turning to `c1ccc(-c2cc3c(NCC4COc5ccccc5O4)ncnc3s2)cc1` (stereo not given), the normalized B-score (activity score, 25-100; higher = stronger inhibition) was 100 (active).

With `CC1CCCCN1C(=O)Cn1c(=O)oc2cc(S(=O)(=O)N3CCCCC3)ccc21` (stereo not given), the normalized B-score (activity score, 25-100; higher = stronger inhibition) entry is “inactive”.

In the case of `CCOC(=O)c1oc2ccccc2c1NC(=O)c1cccs1`, the normalized B-score (activity score, 25-100; higher = stronger inhibition) was 25 (active).

Regarding `CCN1CC=C2C(C#N)=C(N)C(C#N)(C#N)[C@H](c3ccoc3)[C@H]2C1`, the normalized B-score (activity score, 25-100; higher = stronger inhibition) result is “inactive”.

Regarding `O=C(Nc1ccccc1F)c1ccccc1-c1ccccc1`, the normalized B-score (activity score, 25-100; higher = stronger inhibition) entry is “inactive”.

Turning to `COCCN(C(=O)CCC(=O)Nc1nccs1)C(C(=O)NCCC(C)C)c1ccc(F)cc1` (stereo not given), the normalized B-score (activity score, 25-100; higher = stronger inhibition) entry is “inactive”.

Take `Cc1cc(NC(=O)[C@H](C)NC(=O)c2ccco2)ccc1Br`: the normalized B-score (activity score, 25-100; higher = stronger inhibition) result is “inactive”.

In the case of `CCN1CCN(C(=O)C2CCN(S(=O)(=O)c3cc(Cl)ccc3Cl)CC2)CC1`, the normalized B-score (activity score, 25-100; higher = stronger inhibition) entry was “inactive”.

In the case of `O=C(NCc1ccc2c(c1)OCO2)c1cc(F)c(F)cc1Cl`, the normalized B-score (activity score, 25-100; higher = stronger inhibition) entry was “inactive”.

For the compound `COc1ccc(SC[C@H](Cc2ccccc2)N2CCN(CCc3ccccc3)CCC2=O)cc1`, the normalized B-score (activity score, 25-100; higher = stronger inhibition) result is “inactive”.

With `C=C(C)c1cccc(C(C)(C)NC(=O)N2CCN(c3ncccn3)CC2)c1`, the normalized B-score (activity score, 25-100; higher = stronger inhibition) result is “inactive”.

For `CCNC(=O)CC1C(=O)N(c2ccc(F)cc2)C(=O)N1CCc1sccc1C` (stereo not given), the normalized B-score (activity score, 25-100; higher = stronger inhibition) result is “inactive”.

Regarding `Cc1ccc(-n2ncc3c(=O)[nH]cnc32)c(C)c1`, the normalized B-score (activity score, 25-100; higher = stronger inhibition) result was “inactive”.

On to `Cn1nccc1C(=O)NC1CCCc2c1cnn2-c1ccccc1F` (stereo not given), for which the normalized B-score (activity score, 25-100; higher = stronger inhibition) result was “inactive”.

Consider `COc1ccccc1CNS(=O)(=O)c1ccc2c(c1)NC(=O)CS2`, for which the normalized B-score (activity score, 25-100; higher = stronger inhibition) result was “inactive”.

`COc1cc(NC(=O)C2=CC(c3ccco3)=NS(=O)(=O)N2C)cc(OC)c1OC`: the normalized B-score (activity score, 25-100; higher = stronger inhibition) entry is “inactive”.

Regarding `Cc1ccc(C(=O)CSc2ccccc2C(=O)O)cc1`, the normalized B-score (activity score, 25-100; higher = stronger inhibition) result is “inactive”.

Turning to `CN(Cc1ccccc1)C(=O)COc1ccccc1`, the normalized B-score (activity score, 25-100; higher = stronger inhibition) result was “inactive”.

As to `COc1ccc(F)cc1C(=O)C1CCCN(C(=O)CCc2ccccn2)C1` (stereo not given), the normalized B-score (activity score, 25-100; higher = stronger inhibition) entry is “inactive”.

With `O=C(CSc1nnc2c(n1)[nH]c1ccccc12)NC1CCCCC1`, the normalized B-score (activity score, 25-100; higher = stronger inhibition) result was “inactive”.

Take `Cc1cc(C)cc(N(CC(=O)NC2CCCC2)C(=O)CCC(=O)Nc2cc(C)on2)c1`: the normalized B-score (activity score, 25-100; higher = stronger inhibition) entry is “inactive”.

For `COC(=O)CSc1nc2c(c(C3CC=CCC3)c1C#N)CCC2` (stereo not given), the normalized B-score (activity score, 25-100; higher = stronger inhibition) result was “inactive”.

`CN(C)c1ccc(-c2nnc(-c3cccnc3)o2)cc1`: the normalized B-score (activity score, 25-100; higher = stronger inhibition) entry is “inactive”.

For `N#Cc1nc(COc2ccc(-c3ccccc3)cc2)oc1NCc1cccnc1`, the normalized B-score (activity score, 25-100; higher = stronger inhibition) was 100 (active).

In the case of `CC1(N2CCOCC2)CC2(O)C(=[N+]1[O-])CCc1nonc12` (stereo not given), the normalized B-score (activity score, 25-100; higher = stronger inhibition) result was “inactive”.

For `CCCCN1C(N)=NC[C@@H]1Cc1ccccc1`, the normalized B-score (activity score, 25-100; higher = stronger inhibition) entry was “inactive”.

On to `CC(C)C[C@H](NC(=O)C1CC(=O)N(c2ccc3c(c2)OCCO3)C1)C(=O)NC1CCCC1` (stereo not given in full), for which the normalized B-score (activity score, 25-100; higher = stronger inhibition) entry was “inactive”.

As to `COc1ccc(S(=O)(=O)N2CCN(C(=S)NCC3CCCO3)CC2)cc1OC` (stereo not given), the normalized B-score (activity score, 25-100; higher = stronger inhibition) entry was “inactive”.

Consider `Cc1noc(C)c1COC(=O)COc1ccc(-c2ccccc2)cc1`, for which the normalized B-score (activity score, 25-100; higher = stronger inhibition) entry is “inactive”.

In the case of `COC(=O)c1ccc(NC(=O)c2ccccc2NS(=O)(=O)c2ccccc2)cc1`, the normalized B-score (activity score, 25-100; higher = stronger inhibition) was 100 (active).

For the compound `CO[C@@H]1[C@@H](OC(N)=O)[C@@H](O)C(Oc2ccc3c(O)c(NC(=O)c4ccc(O)c(CC=C(C)C)c4)c(=O)oc3c2C)OC1(C)C` (stereo not given in full), the normalized B-score (activity score, 25-100; higher = stronger inhibition) result is “inactive”.

Turning to `COc1ccc(C(=O)NC(=S)NNC(=O)c2c(-c3ccccc3)noc2C)cc1`, the normalized B-score (activity score, 25-100; higher = stronger inhibition) is 100 (active).

Take `COc1ccc([C@H]2[C@H](C(C)=O)N3N=Cc4ccccc4C3C23C(=O)OC(C)(C)OC3=O)cc1` (stereo not given in full): the normalized B-score (activity score, 25-100; higher = stronger inhibition) entry was “inactive”.

For the compound `COc1ccc(CCNC(=O)CS(=O)(=O)Cc2nc(-c3ccc(C)cc3)oc2C)cc1OC`, the normalized B-score (activity score, 25-100; higher = stronger inhibition) result was “inactive”.

For the compound `COc1ccc(C(=O)NNC(=S)NC(=O)c2ccccc2)cc1`, the normalized B-score (activity score, 25-100; higher = stronger inhibition) result is “inactive”.

Turning to `C=CCSc1nsc(NC(=O)Nc2cccc(C(C)=O)c2)n1`, the normalized B-score (activity score, 25-100; higher = stronger inhibition) was 100 (active).

Consider `CC1CC(C)(C)n2c(O)c(N=NC(N)=S)c3cccc1c32` (stereo not given), for which the normalized B-score (activity score, 25-100; higher = stronger inhibition) result was “inactive”.

Turning to `COc1ccc(OC)c(S(=O)(=O)N2CCCC(C(=O)N3CCC(C(N)=O)CC3)C2)c1` (stereo not given), the normalized B-score (activity score, 25-100; higher = stronger inhibition) result is “inactive”.
